Source: PubChem BioAssay
The source made the active and inactive calls.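 Rule for the calls, unless noted: active = inhibition above the screen-wide mean plus 3 SD, about 51%; inactive = the rest.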

target: ATP-binding cassette sub-family B member 6 (Homo sapiens) (UniProt Q9NP58); assay: ABCB6 transporter inhibitors, pilot screen, K562-ABCB6 cells, flow cytometry, validation set (AID 588550); conditions: K562-ABCB6 porphyrin accumulation, 1 h, at 10 µM, stronger effect = higher value;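 note: 0% = DMSO wells and 100% = benzethonium chloride 70 µM positive control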
Sequence (Q9NP58 whole entry, looked up): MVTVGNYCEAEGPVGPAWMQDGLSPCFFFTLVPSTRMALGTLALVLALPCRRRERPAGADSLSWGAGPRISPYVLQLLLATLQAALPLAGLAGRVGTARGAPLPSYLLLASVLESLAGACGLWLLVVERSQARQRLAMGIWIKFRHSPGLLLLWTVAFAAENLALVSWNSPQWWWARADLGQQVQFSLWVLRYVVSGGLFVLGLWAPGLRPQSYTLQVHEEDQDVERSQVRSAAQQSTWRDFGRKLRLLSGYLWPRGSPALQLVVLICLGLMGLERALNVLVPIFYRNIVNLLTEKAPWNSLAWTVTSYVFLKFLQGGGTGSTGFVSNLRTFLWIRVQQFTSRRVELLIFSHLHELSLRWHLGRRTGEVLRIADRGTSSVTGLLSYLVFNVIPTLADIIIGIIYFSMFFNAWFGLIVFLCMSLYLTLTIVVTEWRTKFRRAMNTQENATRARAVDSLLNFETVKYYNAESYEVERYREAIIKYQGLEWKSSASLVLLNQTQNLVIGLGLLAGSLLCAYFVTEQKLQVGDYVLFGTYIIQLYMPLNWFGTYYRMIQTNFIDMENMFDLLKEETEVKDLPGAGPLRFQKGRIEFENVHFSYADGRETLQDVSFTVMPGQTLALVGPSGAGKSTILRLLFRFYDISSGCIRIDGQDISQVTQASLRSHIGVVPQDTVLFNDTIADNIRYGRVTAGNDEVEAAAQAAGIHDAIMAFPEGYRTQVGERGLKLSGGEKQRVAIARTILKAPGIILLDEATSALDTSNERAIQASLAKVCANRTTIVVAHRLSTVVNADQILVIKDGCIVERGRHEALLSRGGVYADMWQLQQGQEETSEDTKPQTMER

| SMILES | inhibition |
| --- | --- |
| COc1cc(/C=C(\C#N)C(=O)N2CCc3ccccc32)ccc1O | -41% (inactive) |
| O=C(Nc1ccccc1)c1ccccc1CCc1ccccc1 | 0% (inactive) |
| COc1ccc(CCN2CCC(Nc3nc4ccccc4n3Cc3ccc(F)cc3)CC2)cc1 | -38% (inactive) |
| CCOc1ccc(CC2c3cc(OCC)c(OCC)cc3CCN2C(=O)CN2CCN(C)CC2)cc1OCC (stereo not given) | 4% (inactive) |
| COc1ccc2c(CCNC(=O)c3ccc([N+](=O)[O-])cc3)c[nH]c2c1 | 4% (inactive) |
| O=c1[nH]c(Cc2ccccc2)nc2c1oc1ccccc12 | 4% (inactive) |
| O=C(c1ccccc1)N1CCN(C(=O)c2ccccc2)CC1 | 3% (inactive) |
| COc1ccccc1C1(CC(=O)N2CCCCC2)CCOC(C(C)C)C1 (stereo not given) | 6% (inactive) |
| COc1cc([C@@H]2c3cc4c(cc3[C@H](O)[C@H]3COC(=O)[C@H]23)OCO4)cc(OC)c1OC | 7% (inactive) |
| N=C1C(c2ccccc2)=C(O)CN1CCCO | 12% (inactive) |
| CCS(=O)(=O)Nc1cc(OC)c(OC)cc1Cc1nccc2cc(OC)c(OC)cc12 | 0% (inactive) |
| O=C(OCCN1CCCC1)C1(c2ccccc2)CCCC1 | -8% (inactive) |
| CC(=O)N1CC2(C)CN(C(C)=O)CC(C)(C1)C2 | -1% (inactive) |
| COc1ccc(CCCC(=O)O)c(C)c1 | 17% (inactive) |
| Cc1ccc2c(CN3CCN(Cc4ccc5c(c4)OCO5)CC3)cc(=O)oc2c1C | -11% (inactive) |
| COc1ccc(C(=O)Nc2ccc(OC)c([N+](=O)[O-])c2)cc1Br | 2% (inactive) |
| O=C(Oc1cccccc1=O)c1ccccc1 | 2% (inactive) |
| C=CCc1ccc(OCC(O)COc2ccc(CC=C)cc2OC)c(OC)c1 | 4% (inactive) |
| COc1cc(NC(=O)N[C@@H](Cc2ccccc2)C(=O)O)cc(OC)c1 | 2% (inactive) |
| CC1/C(=C\c2ccc(Cl)cc2)C(=O)C2CC1C2(C)C (stereo not given) | 9% (inactive) |
| CCC(=O)c1ccc(O)cc1 | 19% (inactive) |
| COc1ccc(C(=O)[C@H]2[C@H]3C(=O)N(c4ccccc4)C(=O)[C@H]3C3C=CC=NN32)cc1 (stereo not given in full) | -9% (inactive) |
| C[C@H](NC(=O)Nc1ccccc1F)C(=O)O | 7% (inactive) |
| CCCN1C[C@H](CSC)C[C@@H]2c3cccc4[nH]cc(c34)C[C@H]21 | -37% (inactive) |
| C[C@H](NC(=O)OC(C)(C)C)C(=O)NCC1CCC(C(=O)O)CC1 (stereo not given in full) | 6% (inactive) |

tested on: not listed separately; assay: promoters of myeloid differentiation in arrested cells, primary screen, cell-based, GFP/MAC1 double positive, flow cytometry, validation set (AID 588685;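 active = differentiation response of at least 50%, scaled between solvent and reference control, from cells with both markers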;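 note: compound exposure lasts four days before antibody staining and flow analysis; 0% = DMSO wells and 100% = 5 µM fulvestrant positive control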); conditions: ER-HoxA9 marrow cells, stronger effect = higher value, normalized: vehicle 0, fulvestrant 100

| SMILES | differentiation response |
| --- | --- |
| COc1cc(/C=C(\C#N)C(=O)N2CCc3ccccc32)ccc1O | 2.46% (inactive) |
| O=C(Nc1ccccc1)c1ccccc1CCc1ccccc1 | -0.18% (inactive) |
| COc1ccc(CCN2CCC(Nc3nc4ccccc4n3Cc3ccc(F)cc3)CC2)cc1 | 10.1% (inactive) |
| CCOc1ccc(CC2c3cc(OCC)c(OCC)cc3CCN2C(=O)CN2CCN(C)CC2)cc1OCC (stereo not given) | -3.02% (inactive) |
| COc1ccc2c(CCNC(=O)c3ccc([N+](=O)[O-])cc3)c[nH]c2c1 | -21.6% (inactive) |
| O=c1[nH]c(Cc2ccccc2)nc2c1oc1ccccc12 | -4% (inactive) |
| O=C(c1ccccc1)N1CCN(C(=O)c2ccccc2)CC1 | 12% (inactive) |
| COc1ccccc1C1(CC(=O)N2CCCCC2)CCOC(C(C)C)C1 (stereo not given) | 23.2% (inactive) |
| COc1cc([C@@H]2c3cc4c(cc3[C@H](O)[C@H]3COC(=O)[C@H]23)OCO4)cc(OC)c1OC | -0.06% (inactive) |
| N=C1C(c2ccccc2)=C(O)CN1CCCO | -31.2% (inactive) |
| CCS(=O)(=O)Nc1cc(OC)c(OC)cc1Cc1nccc2cc(OC)c(OC)cc12 | -5.97% (inactive) |
| O=C(OCCN1CCCC1)C1(c2ccccc2)CCCC1 | -7.2% (inactive) |
| CC(=O)N1CC2(C)CN(C(C)=O)CC(C)(C1)C2 | -4.99% (inactive) |
| COc1ccc(CCCC(=O)O)c(C)c1 | 0% (inactive) |
| Cc1ccc2c(CN3CCN(Cc4ccc5c(c4)OCO5)CC3)cc(=O)oc2c1C | -6.03% (inactive) |
| COc1ccc(C(=O)Nc2ccc(OC)c([N+](=O)[O-])c2)cc1Br | -10.4% (inactive) |
| O=C(Oc1cccccc1=O)c1ccccc1 | 5.85% (inactive) |
| C=CCc1ccc(OCC(O)COc2ccc(CC=C)cc2OC)c(OC)c1 | 50.4% (active) |
| COc1cc(NC(=O)N[C@@H](Cc2ccccc2)C(=O)O)cc(OC)c1 | 0.92% (inactive) |
| CC1/C(=C\c2ccc(Cl)cc2)C(=O)C2CC1C2(C)C (stereo not given) | -5.6% (inactive) |
| CCC(=O)c1ccc(O)cc1 | 10% (inactive) |
| COc1ccc(C(=O)[C@H]2[C@H]3C(=O)N(c4ccccc4)C(=O)[C@H]3C3C=CC=NN32)cc1 (stereo not given in full) | -8.96% (inactive) |
| C[C@H](NC(=O)Nc1ccccc1F)C(=O)O | -10.4% (inactive) |
| CCCN1C[C@H](CSC)C[C@@H]2c3cccc4[nH]cc(c34)C[C@H]21 | -10.9% (inactive) |
| C[C@H](NC(=O)OC(C)(C)C)C(=O)NCC1CCC(C(=O)O)CC1 (stereo not given in full) | 0.8% (inactive) |
